This is part of a sample that, as a whole, favours compounds with a hit. Of some 79,000 tested, about 15% had one in any assay. Values without a mark were called inactive. Activity calls are given as the source filed them. Cut-off read from the data, not from the text of the source: active = growth inhibition above about 70%; inactive = the rest.
Assays:
[1] = NCI Yeast Anticancer Drug Screen. Data for the rad50 strain (AID 155);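 note: 0% = growth of vehicle-only cultures of the same strain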; conditions: S. cerevisiae rad50 strain growth inhibition, stronger effect = higher value
In short: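 A DNA repair-deficient yeast mutant serves as the test organism; compound-induced growth inhibition is calculated against vehicle-treated cells.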

[2] = NCI Yeast Anticancer Drug Screen. Data for the mec2-1 strain (AID 157); conditions: S. cerevisiae mec2-1 strain, stronger effect = higher value
In short: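 Yeast mec2-1 mutant treated with compound. Readout: growth inhibition vs vehicle controls.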

[3] = NCI Yeast Anticancer Drug Screen. Data for the sgs1 mgt1 strain (AID 161);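 note: 0% = growth of cultures given vehicle only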; conditions: S. cerevisiae sgs1 mgt1 strain, stronger effect = higher value
In short: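 Test agents were incubated with a DNA-repair-mutant yeast strain. Growth was then read and compared against vehicle-treated controls.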

[4] = NCI Yeast Anticancer Drug Screen. Data for the cln2 rad14 strain (AID 165);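 note: 0% = growth equal to vehicle treated cultures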; conditions: S. cerevisiae cln2 rad14 strain, stronger effect = higher value
In short: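 cln2 rad14 yeast strain; compound exposure; growth inhibition read vs vehicle controls.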

[5] = NCI Yeast Anticancer Drug Screen. Data for the bub3 strain (AID 167); conditions: S. cerevisiae bub3 mutant strain, stronger effect = higher value
In short: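 Inhibition values come from growth of compound-treated mutant yeast normalised to vehicle-treated controls.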

[6] = NCI Yeast Anticancer Drug Screen. Data for the mlh1 rad18 strain (AID 175); conditions: S. cerevisiae mlh1 rad18 strain growth inhibition, stronger effect = higher value
In short: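 Yeast w/ defined DNA-repair lesions; compound exposure; growth vs vehicle controls → % inhibition.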

[7] = at 5.0 µM (retest, dose inferred, filed as 0.5)
[8] = at 50.0 µM (retest, dose inferred, filed as 5.0)

Row | Compound | growth inhibition [1, 7] [%] | growth inhibition [1, 8] | growth inhibition ([1]; at 50.0 µM) | growth inhibition [2, 7] [%] | growth inhibition [2, 8] | growth inhibition ([2]; at 50.0 µM) | growth inhibition [3, 7] [%] | growth inhibition [3, 8] | growth inhibition ([3]; at 50.0 µM) | growth inhibition [4, 7] [%] | growth inhibition [4, 8] | growth inhibition ([4]; at 50.0 µM) | growth inhibition [5, 7] [%] | growth inhibition [5, 8] | growth inhibition ([5]; at 50.0 µM) | growth inhibition [6, 7] [%] | growth inhibition [6, 8] | growth inhibition ([6]; at 50.0 µM)
1 | CS(=O)(=O)OCCN(CCOS(C)(=O)=O)c1ccc(N=Nc2ccccc2)cc1 | 32 | 82% (active) | 57.7% | 15 | 73% (active) | 45% | 52 | 88% (active) | 46% | 45 | 96% (active) | 49.8% | 56 | 84% (active) | 39.5% | 22 | 69% | 76.8% (active)
2 | Cc1cc(C)c(CCCC(=O)c2c(C)cc(C)cc2C)c(C)c1 | -7 | 28% | 9.85% | -4 | 1% | -1.6% | -7 | 23% | 9.85% | 1 | -10% | 29.1% | 1 | 6% | 15.6% | -3 | -12% | 9.75%
3 | Oc1ccc[nH]c1=S | 19 | 18% | 18.4% | 6 | 12% | 12.2% | 3 | -34% | 85.2% (active) | 8 | -4% | -8.7% | 13 | -2% | 74.5% (active) | 23 | 12% | 90.9% (active)
4 | Cc1ccc(SC2C(=O)C3(C)CCC2C3(C)C)cc1 (stereo not given) | -1 | 32% | 64.2% | -1 | 27% | 28.8% | -2 | 44% | 72.2% (active) | -1 | 1% | -21.7% | 2 | 28% | 37.5% | 0 | 52% | 82% (active)
5 | C/C(=N\O)c1ccc2c3c(ccc([N+](=O)[O-])c13)CC2 | -2 | 9% | 13.2% | -9 | 7% | 29.2% | -9 | -2% | -6.4% | 0 | -5% | 34.9% | 0 | 7% | 85.2% (active) | 8 | 30% | 88.5% (active)
6 | CCCCCCCCN/N=C(/C)CCCCCO | -6 | 4% | -14.2% | 4 | 9% | -11.8% | 1 | 1% | -12.7% | -67 | -2% | 22.8% | 1 | -80% | 15.9% | -1 | -12% | -23.6%
7 | O=C1COC(=O)/C1=C\C=C\c1ccccc1 | 5 | 55% | 95.6% (active) | 8 | 84% (active) | 91% (active) | 13 | 78% (active) | 99% (active) | 1 | 94% (active) | 95.4% (active) | -5 | 43% | 97.2% (active) | 2 | 68% | 99% (active)
8 | O=[N+]([O-])c1c(C=Nc2ccccc2)oc(-c2c(O)ccc3ccccc23)c1-c1c(O)ccc2ccccc12 | 1 | 2% | 98.7% (active) | -13 | -11% | 98.7% (active) | -7 | -4% | 98.8% (active) | -30 | -26% | 98.5% (active) | 3 | 3% | 98.8% (active) | -2 | -1% | 98.8% (active)
9 | Cc1cc(SCc2ccccc2)cc(C)[o+]1 | -1 | 92% (active) | 17.4% | 18 | 99% (active) | 44.4% | -20 | 88% (active) | 60.1% | -1 | 93% (active) | 55.8% | -2 | 96% (active) | 61.5% | -6 | 96% (active) | 63.7%
10 | CCC(C)NC(=S)N/N=C(\C)c1ccccn1 (stereo not given) | 20 | 100% (active) | 78% (active) | 19 | 99% (active) | 85.7% (active) | 5 | 98% (active) | 90.6% (active) | 33 | 100% (active) | 90% (active) | 0 | 100% (active) | 90.5% (active) | 39 | 99% (active) | 89.2% (active)
